Data reported in PubChem BioAssay AID504834 (National Center for Advancing Translational Sciences (NCATS), 2011).
Screen size: about 320,000 compounds; about 22,000 (6.9%) were called active. Entries that show only a call come without a potency. Roughly 27% stayed inconclusive and do not appear here. The sample holds actives, similar compounds and a random draw of the others, so the mix is not that of the screen. The call rests on the fitted dose curve; in most records, active means well fitted inhibition curve with a large enough effect; inconclusive means small, poorly fitted or top-dose-only effect, or another doubt; inactive means no such curve, though single readings can be large or run the other way.

test: Primary qHTS for delayed death inhibitors of the malarial parasite plastid, 96 hour incubation; conditions: P. falciparum luciferase reporter growth; series mostly up to 28.7 µM
Procedure, shortened: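 96 h incubation, 37 C, 5% CO2, of luciferase-reporter P. falciparum-infected RBCs (2% hematocrit, 0.05% parasitemia final) with test compounds; endpoint luminescence.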
Potency means the concentration at half of the fitted maximal effect.

Structure (SMILES)	Potency
O=C(Cc1ccccc1)N1N=C(c2ccncc2)CC1(O)C(F)(F)F (stereo not given)	13.1 µM (active)
CCOC(=O)c1cc2ccccc2n1CC(=O)c1ccccc1	inactive
O=C1OC(/C=C/c2ccccc2)=NC/1=C/c1ccco1	inactive
COc1ccc(S(=O)(=O)Nc2cc(C)on2)cc1NC(C)=O	inactive
O=C(CCCN1C(=O)CCC1=O)Nc1ccc(Cl)c(C(F)(F)F)c1	2.08 µM (active)
O=C(Nc1ccccc1C(=O)NCC1CCCO1)c1ccccc1F (stereo not given)	inactive
COc1ccc(N2CCN(C(=O)C3CCN(C(=O)c4ccccc4Cl)CC3)CC2)cc1	inactive
COc1ccc(C(=O)Nc2ccc(S(=O)(=O)Nc3onc(C)c3C)cc2)cc1OC	inactive
COc1ccc(-n2nc(C(=O)NCC(=O)N3CCCCCC3)c3ccccc3c2=O)cc1Cl	2.33 µM (active)
COCCNC(=S)N/N=C/c1c(C)[nH]c2ccccc12	inactive
CC(=O)[C@@]12O[C@@H]1C[C@H]1[C@@H]3CC[C@H]4C[C@@H](O)CC[C@]4(C)[C@H]3CC[C@@]12C	inactive
O=C(Cc1ccc(-n2c(=O)[nH]c3ccccc3c2=O)cc1)N1CCN(c2cccc(Cl)c2)CC1	inactive
Cn1sc(NC(=O)c2ccccc2)nc1=O	inactive
O=C(OC(C(=O)NC1CCCC1)c1ccc(F)cc1)c1ccno1 (stereo not given)	inactive
CCCn1c(C(Cc2ccccc2)NC(=O)COC)nc2ccccc21 (stereo not given)	inactive
S=C(Nc1cccc(Cl)c1)Nc1ccc2c(c1)OCCO2	inactive
CCCCN(C1CCS(=O)(=O)C1)S(=O)(=O)c1ccc(C(C)C)cc1 (stereo not given)	inactive
Cc1cc(N2CCN(Cc3ccc4c(c3)OCO4)CC2)n2ncnc2n1	inactive
COC(=O)COc1ccc2c(=O)c(Oc3ccccc3Br)coc2c1	inactive
CN(CC(=O)NNC(=O)CNC(=O)c1ccccc1Cl)S(=O)(=O)c1ccc(Cl)cc1	inactive
CC(=O)c1cccc(NC(=O)c2cc(C)nn2-c2ccccc2)c1	inactive
O=C(Nc1cccc(F)c1)NC1CCCCCCC1	inactive

Structure (SMILES)	Potency
O=C(NCCS(=O)(=O)c1ccc(Br)cc1)c1ccccc1Cl	inactive
CC(=O)C[C@@H](O)CC(=O)[C@H]1OC(=O)CCCCCCc2ccccc21	inactive
CCOC(=O)N1CCN(C(=O)COc2ccc3oc4c(c3c2)CCCC4)CC1	inactive
COc1cc(OC)cc(/C(N)=N/O)c1	inactive
Cc1cc(=O)n2nc(N3CCCC(C(=O)NCc4cccc(Cl)c4)C3)sc2n1 (stereo not given)	inactive
COc1ccc(NC(=O)C2=CC(c3ccc(OC)c(OC)c3)=NS(=O)(=O)N2C)cc1	inactive
Cc1ccc(-c2nn(C(C)(C)C)c3ncnc(N)c23)cc1	2.33 µM (active)
CCOC(=O)CSc1ncc(-c2cccc(Cl)c2)cn1	inactive
CCn1c(SCC(=O)Nc2cc(C)c(Cl)cc2OC)nnc1-c1ccco1	inactive
Cc1ccc(C(NC(=O)N2CCCC2)C(Cl)(Cl)Cl)cc1F (stereo not given)	8.28 µM (active)
CC1(C)c2[nH]c3ccccc3c2C[C@H]2C(=O)N(N)CC(=O)N21	inactive
Cc1nc2ccccc2c(=O)n1Cc1ccc([N+](=O)[O-])cc1	inactive
C=CCN(C(=O)Nc1ccc2oc(C)nc2c1)c1ccccc1	inactive
NCCCCCC(=O)N/N=C/c1ccc2nccnc2c1	inactive
O=C(NCc1ccccc1)C(c1ccco1)N(C(=O)c1csnn1)c1ccccc1F (stereo not given)	inactive
CCOC(=O)c1c(NC(=O)CSc2nccc(=O)[nH]2)sc(C)c1C	inactive
CNC(=O)c1[nH]cnc1C(=O)N[C@@H](CC(C)C)C(=O)OC(C)(C)C	inactive
O=C(Nc1ccccc1)N1CCN(C2c3ccccc3-c3ccccc32)CC1	2.62 µM (active)
CCCNC(=O)NCc1ccc(N2CCCC2=O)cc1	inactive
COc1ccc(S(=O)(=O)NNC(=O)Nc2ccc(C)cc2)c(OC)c1	inactive
CC(C)Cn1c(=O)c2ccccc2n2c(CCC(=O)NCc3ccccn3)nnc12	13.1 µM (active)
COc1ccccc1NC(=O)COC(=O)COc1ccccc1F	inactive

Structure (SMILES)	Potency
Cc1ccc(SCc2c(C(=O)N/N=C/C3CC=CCC3)nnn2-c2nonc2N)cc1 (stereo not given)	inactive
O=C(c1c(F)cccc1F)N1CCN(c2ncc(Br)cn2)CC1	inactive
COc1ccc(N(CC(=O)Nc2cc(OC)cc(OC)c2)S(=O)(=O)c2c(C)n[nH]c2C)cc1	inactive
COc1ccccc1-n1c(SCC(=O)Nc2cccc(C(=O)O)c2)nnc1-c1ccccc1O	inactive
Cc1ccc(C)c(N2CCN(C(=O)Cn3ncn4cccc4c3=O)CC2)c1	inactive
Cc1ccc(C(=O)NC2CCN(C(=O)Nc3ccccc3Cl)CC2)cc1	inactive
O=C(CSC1=Nc2ccccc2C2=NC(CC(=O)NCc3ccco3)C(=O)N12)NCc1ccco1 (stereo not given)	1.85 µM (active)
Cn1c2ccccc2c(=O)c2c(=O)n(Cc3ccco3)c(COc3ccccc3)nc21	7.38 µM (active)
Cc1cccc(N2CC(C)Cn3c2nc2c3c(=O)n(CC(=O)OCc3ccccc3)c(=O)n2C)c1 (stereo not given)	11.7 µM (active)
CN(Cc1ccccc1)C(=O)COc1ccccc1	inactive
O=C(Cn1nnc2ccccc2c1=O)NCc1ccc(Cl)cc1	inactive
NC(=O)c1cc(S(=O)(=O)NCCCc2ccco2)cs1	inactive
Cc1c(NC(=O)c2cc(-c3ccc(Br)cc3)on2)c(=O)n(-c2ccccc2)n1C	inactive
O=C(/C=C/c1ccco1)NC(=S)N1CCCCC1	inactive
CC1(C(=O)O)CCC(C(=O)Nc2ccc(Cl)c(Cl)c2)C1(C)C (stereo not given)	10.4 µM (active)
CC(C)c1c(C(=O)N/N=C/c2ccc(-c3ccccc3)cc2)nnn1-c1nonc1N	inactive
O=C(Nc1ccc(S(=O)(=O)Nc2nccs2)cc1)c1cccc(S(=O)(=O)N2CCOCC2)c1	11.7 µM (active)
C=CCOc1ccc(/C=C/C(=O)OCC(=O)NC(C)c2ccc(F)cc2)cc1 (stereo not given)	inactive
O=C1CCCCC(=O)c2ccccc2N1	inactive
CCOC(=O)c1sc(NC(=O)CSc2nc3c(c(=O)n2-c2ccccc2)SCC3)c(C(=O)OCC)c1C	3.7 µM (active)
Cc1ccc2nc(/C(C#N)=C\c3ccc(OC(=O)c4cccs4)cc3)[nH]c2c1	9.28 µM (active)
